The text below walks through data of PubChem BioAssay (NCI).

About 83,000 compounds went through this panel and 20% of them were active in at least one assay; those are over-represented in the sample as a whole.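 Step 1: grow cells in 96-well plates. Step 2: add test compound at a single concentration. Step 3: incubate 48 h. Step 4: record percent growth.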 Unmarked numbers belong to inactive results. Active and inactive are the calls of the source. How the source made its calls: active means growth percent below 10; inactive means the rest.

Some test systems named below: DU-145 prostate; K-562 leukemia; MALME-3M melanoma; MDA-MB-231 breast; RXF 393 renal; SF-268 CNS; SF-295 CNS; SF-539 CNS; UACC-257 melanoma; M14 melanoma.
Common to all, as to test: NCI-60 one-dose screen, 48 h (100 = growth as untreated, 0 = no growth, -100 = all killed)
Settings in all cases: 10 µM unless noted

With `O=C(/C=C/c1ccc(Cl)cc1)c1ccc(NC(=O)N2CCN(c3cc4c(cc3F)c(=O)c(C(=O)O)cn4C3CC3)CC2)cc1`, the growth was 98.5% in the assay on DU-145 prostate; 65% in the assay on K-562 leukemia; 103% in the assay with MALME-3M melanoma; 93% with MDA-MB-231 breast; 97.9% in the assay on RXF 393 renal; 89.3% in the assay on SF-268 CNS. Moreover, the growth is 108% in the assay on SF-295 CNS, 81.7% in the assay with SF-539 CNS, 105% with UACC-257 melanoma and 104% in the assay with M14 melanoma.
Take `C=CCN1C(=O)/C(=C/C(=O)OC)S/C1=N\NC(=O)c1cc2ccc1/C=C\c1ccc(cc1)/C=C\2`: the growth is 106% in the assay with DU-145 prostate; 51.9% with K-562 leukemia; 92.4% with MALME-3M melanoma; 97.7% with MDA-MB-231 breast; 94.8% with RXF 393 renal; 103% in the assay with SF-268 CNS. Moreover, the growth in the assay with SF-295 CNS is 93.6%; in the assay with SF-539 CNS it was 99.7%; with UACC-257 melanoma it was 91.1%; with M14 melanoma, 78.9%.
As for `COc1cc2c(c(O)c1Br)C(=O)c1c(O)cc(C[C@H](C)O)cc1[C@H]2[C@H]1c2cc(C[C@H](C)O)cc(O)c2C(=O)c2c1cc(OC)c(Br)c2O`, the growth in the assay with DU-145 prostate is 24.5%; with K-562 leukemia it was 5.05% (active); in the assay on MALME-3M melanoma it was -26.8% (active); in the assay with MDA-MB-231 breast, -58.1% (active); in the assay with RXF 393 renal, 21.1%; in the assay on SF-268 CNS, 19.4%. In addition, the growth in the assay on SF-295 CNS was -21.4% (active); in the assay on SF-539 CNS, -23.8% (active); with UACC-257 melanoma, -2.79% (active); in the assay with M14 melanoma it was 16.5%.
On to `N=C(N)c1ccc(OCCCCCCCCCCOc2ccc(C(=N)N)cc2)cc1`, for which the growth in the assay on DU-145 prostate is -96.6% (active); in the assay on K-562 leukemia, -67.5% (active); in the assay on MALME-3M melanoma, -81.8% (active); with MDA-MB-231 breast, -91.7% (active); in the assay with RXF 393 renal, -82.8% (active); in the assay with SF-268 CNS it was -81.3% (active). In addition, the growth in the assay on SF-295 CNS is -82.4% (active); in the assay on SF-539 CNS it was -87% (active); in the assay on UACC-257 melanoma, -69.7% (active); in the assay with M14 melanoma it was -85.6% (active).
As for `COc1cc(-c2csc(NC(=O)c3cc(F)cc(C(F)(F)F)c3)n2)cc(OC)c1OC`, the growth in the assay with DU-145 prostate was 14.6%; in the assay on K-562 leukemia, 8.12% (active); with MALME-3M melanoma, 40.3%; in the assay with MDA-MB-231 breast it was 56.5%; in the assay with RXF 393 renal, 11.8%; in the assay with SF-268 CNS, 42.4%. Besides, the growth is 38.1% in the assay on SF-295 CNS, 26.8% with SF-539 CNS, 58.6% in the assay with UACC-257 melanoma and 23.6% with M14 melanoma.
Consider `N#CC(C#N)=Cc1cc2ccccc2nc1Oc1ccc(C(F)(F)F)cc1`, for which the growth is 99.1% in the assay with DU-145 prostate; 64.5% with K-562 leukemia; 98.8% with MALME-3M melanoma; 84.5% in the assay on MDA-MB-231 breast; 92.3% with RXF 393 renal; 84.4% with SF-268 CNS. In addition, the growth in the assay on SF-295 CNS was 92.2%; in the assay with SF-539 CNS it was 96.9%; in the assay on UACC-257 melanoma, 106%; with M14 melanoma it was 92.8%.
As to `Cc1cc(C(=O)/C=C/c2ccc[nH]2)ccc1-n1ccc(C(F)(F)F)n1`, the growth with DU-145 prostate is 96%; in the assay with K-562 leukemia, 53.3%; in the assay with MALME-3M melanoma, 94.7%; in the assay with MDA-MB-231 breast it was 30.6%; in the assay on RXF 393 renal it was 21.2%; with SF-268 CNS, 49.1%. Further, the growth in the assay on SF-295 CNS was 85%; in the assay with SF-539 CNS, 13.5%; with UACC-257 melanoma, 97.4%; in the assay with M14 melanoma, 90.5%.
As to `NC(=O)Nc1ccc(-n2cnc3cc(-c4ccc(O)cc4)ccc32)cc1`, the growth with DU-145 prostate is 107%; in the assay on K-562 leukemia it was 89.3%; in the assay with MALME-3M melanoma it was 98.4%; in the assay with MDA-MB-231 breast, 107%; in the assay on RXF 393 renal, 123%; in the assay on SF-268 CNS it was 96.3%. The growth in the assay on SF-295 CNS is 97.4%; in the assay on SF-539 CNS, 67.2%; in the assay on UACC-257 melanoma, 112%; in the assay on M14 melanoma it was 91.6%.
Take `C=C1C(=O)O[C@H]2[C@H]1CC/C(CNC(=O)/C=C/c1ccccc1)=C\CC[C@@]1(C)O[C@@H]21`: the growth with DU-145 prostate is -34.3% (active); in the assay with K-562 leukemia, 1.51% (active); with MALME-3M melanoma, -50.1% (active); in the assay with MDA-MB-231 breast it was -15.2% (active); with RXF 393 renal, -90.2% (active); with SF-268 CNS, 48.1%. Also, the growth was 62.3% in the assay with SF-295 CNS, -63.8% (active) with SF-539 CNS, -55.1% (active) in the assay with UACC-257 melanoma and -63.2% (active) in the assay with M14 melanoma.
As to `Nc1c(C(=O)Nc2cccc3cnccc23)sc2nc3c(cc12)CN(Cc1ccccc1)CC3`, the growth with DU-145 prostate is 109%; in the assay with K-562 leukemia it was 96.5%; in the assay on MALME-3M melanoma, 101%; in the assay on MDA-MB-231 breast it was 89.1%; in the assay on RXF 393 renal, 103%; in the assay on SF-268 CNS, 103%. In addition, the growth in the assay on SF-295 CNS was 106%; in the assay with SF-539 CNS, 107%; with UACC-257 melanoma it was 124%; with M14 melanoma it was 102%.
Turning to `NCCCCCCNc1cc(-c2cccc(OC(F)(F)F)c2)nc2ccc(N3CCCC3)cc12`, the growth is -17.4% (active) with DU-145 prostate; -52.6% (active) with K-562 leukemia; -93.8% (active) with MALME-3M melanoma; -79.9% (active) in the assay on MDA-MB-231 breast; -90.8% (active) in the assay with RXF 393 renal; -3.93% (active) in the assay with SF-268 CNS. The growth with SF-295 CNS is -69.1% (active); in the assay with SF-539 CNS, -87.6% (active); in the assay on UACC-257 melanoma it was -67.7% (active); with M14 melanoma it was -71.4% (active).
Take `Oc1c(Cl)cc(Cl)c(Cl)c1CNCCNCc1c(O)c(Cl)cc(Cl)c1Cl`: the growth with DU-145 prostate is 45.9%; in the assay on K-562 leukemia, 10.3%; with MALME-3M melanoma it was 13.4%; with MDA-MB-231 breast, 35.5%; with RXF 393 renal, 28.2%; in the assay on SF-268 CNS it was 25%. For the same molecule, the growth in the assay with SF-295 CNS is 18.3%; in the assay on SF-539 CNS it was -9.34% (active); in the assay on UACC-257 melanoma, 4.63% (active); in the assay with M14 melanoma, 20.3%.
Take `COc1cc(/C(C)=C(\c2ccc(Cl)cc2)c2ccc(OCCN(C)C)cc2)ccc1F`: the growth in the assay with DU-145 prostate is 67.9%; with K-562 leukemia, 8.38% (active); with MALME-3M melanoma it was -7.62% (active); in the assay with MDA-MB-231 breast, 50.8%; in the assay on RXF 393 renal it was 60.5%; in the assay on SF-268 CNS it was 70.8%. Also, the growth in the assay on SF-295 CNS is 89.7%; in the assay on SF-539 CNS, 71.7%; with UACC-257 melanoma it was -4.66% (active); with M14 melanoma, 31.5%.
